From PubChem
Nrf2 block = Nrf2 pathway inhibition; AID 504444; actives 2.1% (n = 360,000); Potency, µM (top dose mostly 46 µM), without a hit: top-dose activity change, negative = inhibition, hits mostly inhibitors; A549 ARE-Fluc reporter, luciferase luminescence, 18-24 h; further: potency means the concentration at half of the fitted maximal effect; on the % scale 0 is the no-effect control and ±100 the full control effect; nearly all actives have a fitted effect of over 60% in size
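In this cell-based qHTS, ARE-driven firefly luciferase in A549 cells reports Nrf2 activity; the luminescent signal after BugLite lysis is the measured value, with a prior CellTiter-Fluor read for cell health.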
Giardia killer = kills Giardia lamblia. Giardia lamblia trophozoite viability. activity change, % at 7.66 µM, hits read low. actives 0.15% (n = 340,000). AID 540267; in the data active means activity change below about -80%; inconclusive means between about -30% and that limit;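 further: parasites exposed to compound for two days anaerobically before the ATP read; on the % scale 0 is the no-effect control and ±100 the full control effect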
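Compounds were tested on trophozoites seeded at 100 cells/well and held 48 hrs at 37 deg C anaerobically. An ATP-based luminescent kit measured the remaining live cells.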
Nrf2 activator = activators of Nrf2 (ARE) signaling. Potency, µM (top dose mostly 46.1 µM), for inactives: at the top dose activation, actives largely listed as activators. actives 0.31% (n = 410,000). AID 624171. AREc32 ARE-luciferase reporter (MCF7-derived line), luminescence, 24 h; further: potency means the concentration at half of the fitted maximal effect; % of control where 0% means no effect; nearly all actives have a fitted effect of over 65% in size
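AREc32 cells carrying an ARE-driven firefly luciferase reporter were seeded at 1000 cells/well in OPTI-MEM with 5% FBS, then exposed to compound for 24 hr at 37 deg C. Luminescence was read with Steady-Glo after 30 min at RT.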
mIDH1 inhibitor = inhibitors of human mutant IDH1 R132H | O75874 | IDH1-R132H enzyme, NADPH consumption, diaphorase/resazurin fluorescence | Potency, µM (top dose mostly 76.6 µM), without a hit: at the highest dose activity change, negative = inhibition, most hits filed as inhibitors | actives 0.093% (n = 390,000); further: potency means the concentration at half of the fitted maximal effect; on the % scale 0 is the no-effect control and ±100 the full control effect; nearly all actives have a fitted effect of over 65% in size
Target sequence (O75874 whole entry R132H, stated change not applied): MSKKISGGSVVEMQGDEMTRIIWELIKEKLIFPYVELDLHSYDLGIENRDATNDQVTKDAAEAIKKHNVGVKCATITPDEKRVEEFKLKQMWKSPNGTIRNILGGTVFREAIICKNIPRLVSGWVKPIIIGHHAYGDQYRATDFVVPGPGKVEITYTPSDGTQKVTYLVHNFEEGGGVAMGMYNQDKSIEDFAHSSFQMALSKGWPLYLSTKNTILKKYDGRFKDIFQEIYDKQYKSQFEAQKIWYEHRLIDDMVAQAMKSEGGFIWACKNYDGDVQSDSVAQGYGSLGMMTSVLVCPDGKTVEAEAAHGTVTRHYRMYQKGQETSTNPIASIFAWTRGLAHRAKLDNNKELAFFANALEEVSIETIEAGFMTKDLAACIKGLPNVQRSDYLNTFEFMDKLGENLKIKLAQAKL
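IDH1-R132H (0.5 ug/mL dispensed) in pH 7.5 Tris buffer was preincubated 30 min with compound, then given a substrate mix of 0.016 mM NADPH and 2 mM alpha-KG for 80 min at room temperature; remaining NADPH was read by diaphorase/resazurin fluorescence.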
A549 viability = kills or reduces viability of A549 cells in Nrf2 counter-screen | actives 0.16% (n = 390,000) | A549 ARE-Fluc cells, CellTiter-Fluor viability, 18-24 h | Potency, µM (highest dose often 46 µM), inactives show top-dose activity change, negative = cytotoxicity, actives largely listed as inhibitors; further: potency means the concentration at half of the fitted maximal effect; on the % scale 0 is the no-effect control and ±100 the full control effect
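A549 ARE_Fluc cells in 5% FBS OPTI-MEM were exposed to compounds in concentration-response for 18-24 h at 37 deg C. Viability was read by CellTiter-Fluor fluorescence (Ex 405/Em 525) after 30 min, before the luciferase read.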
Anesthetic bind = candidate novel general anesthetic via apoferritin binding | P02791 | apoferritin/1-aminoanthracene competitive binding, fluorescence | Potency, µM (series often up to 77.5 µM), without a hit: top-dose activity change, negative = displacement, hits mostly inhibitors | actives 0.074% (n = 350,000) | AID 485281; further: potency means the concentration at half of the fitted maximal effect; on the % scale 0 is the no-effect control and ±100 the full control effect; nearly all actives have a fitted effect of over 20% in size
Target sequence (P02791 2-175 limits assumed): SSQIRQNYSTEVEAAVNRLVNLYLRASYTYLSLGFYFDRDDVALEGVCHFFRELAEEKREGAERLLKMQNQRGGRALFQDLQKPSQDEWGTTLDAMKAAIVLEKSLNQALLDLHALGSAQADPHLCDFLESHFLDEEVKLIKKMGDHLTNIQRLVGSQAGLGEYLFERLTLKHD
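Apoferritin-based anesthetic binding model; compound displacement of fluorescent 1-AMA measured as endpoint fluorescence after 10 minutes at room temperature, scaled to free-ligand and complex controls.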
Active calls of the source: *; ? = inconclusive; / = no result shown; ! = not confirmed by another sample; [ ] = dose if it differs, or a comment. Only some compounds are listed: those with a hit (about 2.3% of all), similar ones and a draw of the others. Unless noted, the call rests on the fitted dose curve; in most records, active means well fitted curve in the direction sought with a large enough effect; inconclusive means small, poorly fitted or top-dose-only effect, or another doubt; inactive means no such curve, though single readings can be large; an effect the other way counts as inactive or inconclusive.

SMILES	Nrf2 block	Giardia killer	Nrf2 activator	mIDH1 inhibitor	A549 viability	Anesthetic bind
CCc1ccccc1S(=O)(=O)Cc1ccc(C(=O)NCCc2ccc(Cl)cc2)o1	23.1µM*	/	3.3%	-7.1%	?	-4.6%
CC[C@H](C)[C@H](NC(=O)CNC(=O)[C@H](CCCNC(=N)N)NC(=O)[C@H](CO)NC(=O)[C@H](C)NC(=O)[C@H](Cc1ccc(O)cc1)NC(=O)[C@H](Cc1c[nH]c2ccccc12)NC(=O)[C@H](C)NC(=O)[C@@H]1CCCN1C(=O)[C@H](CC(N)=O)NC(=O)[C@@H](NC(=O)[C@H](CC(=O)O)NC(=O)[C@@H]1CCCN1C(=O)[C@@H](N)[C@@H](C)O)[C@@H](C)CC)C(=O)N[C@@H](CCCNC(=N)N)C(=O)N1CCC[C@H]1C(=O)N[C@H](C(=O)NCC(=O)N[C@@H](CCCNC(=N)N)C(=O)N[C@@H](Cc1ccccc1)C(N)=O)C(C)C	/	/	/	/	/	-0.8%
CC1CCN(S(=O)(=O)c2ccc3nc(NCc4ccccc4)ccc3c2)CC1	16.4µM*	/	-0.1%	-2.7%	-15.0%	91.1%
CCOc1ccc(CN(C)C(=O)[C@H](Cc2ccccc2)NC(=O)OCc2ccccc2)cc1OC	20.6µM*	-9.7	0.1%	1.1%	?	-15.2%
COc1ccc(NC(=O)CCCOc2ccc(Cl)c(C)c2)cc1S(=O)(=O)N1CCOCC1	18.4µM*	13.1	-0.5%	9.5%	?	/
CN1CCN(CCCN2c3ccccc3Sc3ccc(Cl)cc32)CC1	8.2µM*!	3.3	-4.5%	10.1%	18.4µM*!	-15.7%
CCCCOc1ccc(NC(=O)C(=O)NCCCn2ccnc2)cc1	?	-18.5	0.3%	-6.7%	2.2%	?
NNc1nc2sc3c(c2c(=O)n1Cc1ccccc1)CCC3	10.0%	7.2	0.3%	11.0%	1.8%	-22.2%
CCCC1O[C@@H]2CC3C4CCC5=CC(=O)C=C[C@]5(C)C4C(OC(C)=O)C[C@]3(C)[C@]2(C(=O)COC(C)=O)O1 (some centres not stated)	-26.7%	6.8	0.3%	-12.9%	-19.3%	-19.5%
COCCN=C1NN=C(c2ccc(NC(C)=O)cc2)CS1	10.6%	8.6	-0.4%	?	-0.5%	-15.5%
Cc1cccc2sc(NC(=O)c3ccc(Cl)s3)nc12	20.1%	-20.8	7.08µM*	10.6%	7.1%	2.1%
O=C(N/N=C/c1ccc([N+](=O)[O-])o1)C(O)c1ccccc1 (configuration not stated)	?	-84.0*	18.2%	0.7%	?	6.0%
O=C(NC(=S)Nc1ccccc1Cl)c1ccco1	?	-2.9	12.6µM*	4.1%	0.9%	-5.5%
CCc1ccc(NC(=O)Cn2c(=O)c(-c3ccccc3NC(C)=O)nc3ccccc32)cc1	17.1%	/	1.8%	-13.7%	2.1%	-11.6%
N/C(=N\OC(=O)c1cccs1)c1ccccc1	?	-19.9	10µM*	-5.8%	5.5%	-5.9%
Cc1ccc2c(n1)sc1c(-c3ccc(Br)cc3)c(C#N)c(N)nc12	20.6µM*	-0.5	4.2%	2.0%	?	-11.3%
CCC(CO)[n+]1c(C)cc(/C=C2\Sc3ccccc3N2Cc2ccccc2)cc1C (configuration not stated)	14.6µM*	1.7	-0.9%	15.8%	?	?
O=C(Cn1c(COc2ccccc2)nc2ccccc21)Nc1cc(Cl)ccc1Cl	18.4µM*	-20.0	-0.5%	-0.1%	?	1.4%
CN(CC(=O)Nc1ccc(Cl)c(C(F)(F)F)c1)C(=O)C1CCC1	-13.2%	-16.2	0.4%	8.7%	-2.6%	/
C[C@H](CO)N1C[C@H](C)[C@@H](CN(C)S(=O)(=O)c2ccccc2)Oc2c(NC(=O)Nc3ccccc3)cccc2C1=O	-21.5%	5.6	1.2%	0.2%	-0.6%	/
CC(=O)N(Cc1ccc(F)cc1)C1=C(NCc2ccccc2)C(=O)c2ccccc2C1=O	6.31µM*	33.8	-2.5%	13.3%	10µM*	53.7%
CC(Cl)OC(=O)Nc1cccc2cccnc12 (configuration not stated)	0.2%	-8.1	/	/	-3.5%	/
Cc1ccc(N2C(=O)CC(Cc3cc(C)cc(C)c3)C2=O)cc1 (configuration not stated)	-4.4%	-21.0	-0.5%	-8.1%	1.1%	-17.5%
Cc1cccc(C(=O)NCCc2nc3ccccc3n2Cc2ccc(Cl)cc2)c1	?	/	0.4%	-6.3%	-19.9%	2.4%
COc1ccc(/C=C2\CCCCC2=O)cc1	11.3%	-4.7	12.5%	11.1%	2.7%	/
SMILES	Nrf2 block	Giardia killer	Nrf2 activator	mIDH1 inhibitor	A549 viability	Anesthetic bind
CC(=O)c1c(C)[nH]c(C(=O)OCC(=O)NCc2cccs2)c1C	14.6µM*	14.5	4.7%	1.8%	-1.4%	/
O=C(Nc1cccc(Cl)c1)ON1CCCCC1	/	/	4.3%	-2.3%	/	/
Cc1[nH]n(-c2ccccc2)c(=O)c1C(=O)c1ccc(Cl)cc1	16.4µM*	0.2	0.4%	0.7%	-24.1%	1.9%
CCc1c2c(nc3ccc4c(c13)OCCO4)-c1nc3ccccc3c(=O)n1C2	0.259µM*	-13.2	/	/	3.2%	-0.5%
O=C(CSc1nnc(-c2c[nH]c3ccccc23)o1)N1c2ccccc2CCc2ccccc21	11.6µM*	-5.4	-0.1%	3.3%	-25.7%	2.8%
CCOC(=O)C(=CNc1cccnc1Oc1ccc(C)c2c1CCC2)C(=O)OCC	18.4µM*	1.2	-0.3%	6.2%	-19.0%	-2.9%
COc1ccc(S(=O)(=O)N(CC(=O)NC2CC3CCC2C3)c2ccccc2OC)cc1 (configuration not stated)	-12.9%	-8.9	4.2%	5.7%	0.3%	1.2%
Cc1ccc(C(=O)Nc2ccc3ncccc3c2)cc1	?	-84.8*	-1.6%	0.0%	2.4%	2.8%
COc1ccccc1-c1cc(C(F)(F)F)nc(S(=O)(=O)CCCC(=O)O)n1	/	-8.1	11.2µM*	9.0%	-17.7%	-9.1%
CCOc1ccc(-c2nc(SCC(=O)NC3CCCC3)c(-c3ccccc3)[nH]2)cc1OC	?	/	-0.9%	-6.5%	-9.9%	-20.0%
COCc1nnc(NC(=O)c2ccc(S(=O)(=O)N(C)c3ccccc3)cc2)o1	?	-17.5	-1.9%	10.0%	4.2%	-3.4%
C[C@@H](NC(=O)c1nc[nH]c1C(=O)N[C@@H](CCCCNC(=O)OC(C)(C)C)C(=O)OC(C)(C)C)c1ccccc1	16.4µM*	-26.5	-1.1%	6.7%	?	?
Cc1ccc(-c2nc3ncccc3o2)cc1NC(=O)c1ccc(-c2ccc(Cl)cc2)o1	-7.3%	/	-0.8%	-9.6%	1.7%	-0.9%
N/C(=N\OC(=O)c1cccc(Br)c1)c1ccc(Br)cc1	26.1%	0.7	?	2.1%	-0.2%	-5.6%
O=C(Nc1ccc(F)c(S(=O)(=O)N2CCOCC2)c1)C1CCCCC1	-13.2%	-17.7	2.3%	-0.5%	-5.4%	/
N#Cc1ccc(S(=O)(=O)N2CCN(c3nc(-c4cccs4)nc4ccccc34)CC2)cc1	-12.0%	-6.2	/	/	-6.3%	/
CC(CCc1ccccc1)NC(=S)NC(=O)c1ccco1 (configuration not stated)	-9.0%	-2.4	5.0%	9.7%	11.1%	?
CC(=O)NCCNc1nc2cc(-c3ccccc3)sc2c(=O)n1C	/	/	1.2%	/	/	/
